Assay [1] deals with Plasmodium falciparum Sir2 (PF13_0152, Sir2A). In words: pfSir2 binders on small-molecule microarrays, primary screen, biochemical, small-molecule microarray, 635 nm fluorescence (AID 1098).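 Note: score merges spot fluorescence intensity with its signal-to-noise ratio.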 The following applies: small-molecule microarray binding, fluorescence 635 nm; higher = more signal.
Assay [2] can be described thus: small-molecule microarray binders of probe aDKK1, primary screen, biochemical, biotinylated probe, 635/667 nm fluorescence (AID 1099).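 Note: score merges 667nm spot fluorescence with signal to noise across triplicate slides.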 The following applies: higher = more signal.
The nature of assay [3]: small-molecule microarray binders of probe aCHRDL2, primary screen, biochemical, biotinylated probe, 635/667 nm fluorescence (AID 1100). The following applies: higher = more signal.
Assay [4] in a line: splicing luciferase reporter signal modulators, primary screen, spliceosome inhibition project, cell-based, HEK293, splice +/- reporter (AID 1101).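 Note: HEK293 cells carrying a splicing-competent luciferase reporter gene; test concentration not given here.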 To be noted: luminescence, 24 h, higher = more signal, called active from +8 up or from −8 down.
In assay [5] the target is Fibroblast growth factor 10 (Homo sapiens) (UniProt O15520). In words: FGF10 binders on small-molecule microarrays, primary screen, biochemical, small-molecule microarray, 635 nm fluorescence (AID 1102). The following applies: FGF10 binding, fluorescence 635 nm, higher = more signal.
The subject of assay [6] is glycogen synthase kinase-3 (GSK3A per assay name; protocol says GSK3B). Kind of assay: GSK3 binders on small-molecule microarrays, primary screen, biochemical, small-molecule microarray, 635 nm fluorescence, GSK3A (AID 1103). Note: the record names both GSK3A and GSK3B. To be noted: small-molecule microarray binding, fluorescence 635 nm; higher = more signal.
For assay [7], the target named is Epidermal growth factor receptor (Homo sapiens) (UniProt P00533). Kind of assay: EGFR binders on small-molecule microarrays, primary screen, biochemical, small-molecule microarray, 635 nm fluorescence (AID 1104).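 Note: score merges 667 nm emission intensity with spot signal to noise over triplicate slides.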 To be noted: EGFR binding, higher = more signal.
The target of assay [8] is Follistatin-related protein 3 (Homo sapiens) (UniProt O95633). Kind of assay: FSTL3 binders on small-molecule microarrays, primary screen, biochemical, small-molecule microarray, 635 nm fluorescence (AID 1105).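 Note: score merges emission near 667 nm and signal to noise per printed spot across three slides.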 The following applies: FSTL3 binding, higher = more signal.
For assay [9], the target named is Dickkopf-related protein 1 (Homo sapiens) (UniProt O94907). Kind of assay: DKK1 binders on small-molecule microarrays, primary screen, biochemical, small-molecule microarray, 635 nm fluorescence scan (AID 1106).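 Note: score merges emission near 667 nm with signal to noise over three replicate slides.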 The following applies: DKK1 binding, higher = more signal.
Assay [10] has as its system Inhibin beta A chain (activin A). In words: INHBA (activin A) binders on microarrays, primary screen, biochemical, small-molecule microarray, 635 nm fluorescence scan (AID 1107).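 Note: mouse activin A protein probed at 4.33 µg/mL on printed slides; score merges bound-protein fluorescence near 667 nm with spot signal-to-noise.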 To be noted: small-molecule microarray binding, higher = more signal.
Assay [11] relates to Human papillomavirus type 1a protein E7 (residues 44-93). Kind of assay: HPV1a E7 fragment binders on microarrays, primary screen, biochemical, small-molecule microarray, residues 44-93, 635 nm fluorescence (AID 1108).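 Note: E7 fragment applied at 1 µg/mL in TBST for 1 h at 4 C; score combines spot fluorescence with its signal to noise ratio.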 The following applies: small-molecule microarray binding, fluorescence 635 nm; higher = more signal.
Assay [12] is described as follows: modulators of HCV replicon luciferase signal, primary screen, HCV replication inhibitor project, Huh7 cells, luciferase reporter (AID 1109).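 Note: huh7 hepatoma cells harbouring a luciferase neomycin HCV replicon reporter; luciferase luminescence as measure of HCV replicon replication; test concentration not given here.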 To be noted: 48 h, higher = more signal. (In general: A replicon is a self-replicating genome or part of one, used to study replication in cells.)
Assay [13] concerns the target Left-right determination factor 2 (Homo sapiens) (UniProt O00292). Kind of assay: LEFTY2 binders on small-molecule microarrays, primary screen, biochemical, small-molecule microarray, 635 nm fluorescence scan (AID 1110). To be noted: LEFTY2 binding, higher = more signal.
In assay [14] the target is Calmodulin-1 (Homo sapiens) (UniProt P0DP23). Kind of assay: CALM1 binders on microarrays, EGTA buffer, profiling panel, biochemical, small-molecule microarray, Cy5-labelled CALM1 (AID 1111).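 Note: labelled calmodulin applied in Tris saline Tween buffer holding calcium plus EGTA and DTT.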 To be noted: Cy5-CALM1 binding fluorescence, higher = more signal.
Assay [15] shares this target. In words: calcium-bound CALM1 binders on microarrays, profiling panel, artefact control for SMM control-protein annotation, biochemical, small-molecule microarray, Cy5-labelled CALM1, plus calcium (AID 1112).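 Note: score merges spot fluorescence with signal to noise from triplicate slides.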 The following applies: Cy5-CALM1 binding fluorescence, higher = more signal.
Assay [16] in a line: small-molecule microarray binders of probe aWnt5a, primary screen, biochemical, biotinylated probe, 635/667 nm fluorescence (AID 1113).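 Note: score merges 667 nm fluorescence intensity with signal-to-noise per printed feature.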 To be noted: higher = more signal.
Assay [17] can be described thus: small-molecule microarray binders of probe aShh, primary screen, biochemical, biotinylated probe, 635/667 nm fluorescence (AID 1114).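 Note: probe is biotin-labelled aShh protein from a stem cell growth factor screen; measures binding of labelled protein to compounds printed on the slide; score merges feature fluorescence at 667 nm with signal-to-noise.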 The following applies: higher = more signal.
A short description of assay [18]: small-molecule microarray binders of probe aNog, primary screen, biochemical, biotinylated probe, 635/667 nm fluorescence (AID 1115).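 Note: probe is biotinylated aNog protein used at 0.15 µg/mL for 1 h at 4 C; z-score combines 667 nm fluorescence of each spot with its signal to noise.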 To be noted: higher = more signal.
Assay [19] has as its target Torsin-1A-interacting protein 1 (Homo sapiens) (UniProt Q5JTV8). In words: LAP1 binders from COS7 cell lysate, primary screen, small-molecule microarray, 635/667 nm fluorescence (AID 1116). The following applies: COS7-hLAP1 lysate binding, 635 nm fluorescence, higher = more signal.
In assay [20] the target is Alpha-bungarotoxin (Bungarus multicinctus) (UniProt P60615). Kind of assay: alpha-bungarotoxin binders on microarray, profiling panel, artefact control for SMM control protein annotation, biochemical, small-molecule microarray, Alexa647 label, 635/667 nm fluorescence (AID 1117). To be noted: alpha-BTX-A647 binding fluorescence, higher = more signal.

SMILES strings stand for the structures. Calls of active or inactive are those of the source.

Sequence of Fibroblast growth factor 10 (Homo sapiens) (O15520 whole entry, looked up): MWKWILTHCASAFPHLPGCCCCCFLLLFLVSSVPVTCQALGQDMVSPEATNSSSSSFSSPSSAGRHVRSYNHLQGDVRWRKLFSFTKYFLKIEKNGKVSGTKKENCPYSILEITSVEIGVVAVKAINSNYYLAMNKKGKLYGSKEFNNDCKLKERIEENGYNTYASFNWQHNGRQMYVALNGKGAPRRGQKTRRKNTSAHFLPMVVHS
Sequence of Follistatin-related protein 3 (Homo sapiens) (O95633 whole entry, looked up): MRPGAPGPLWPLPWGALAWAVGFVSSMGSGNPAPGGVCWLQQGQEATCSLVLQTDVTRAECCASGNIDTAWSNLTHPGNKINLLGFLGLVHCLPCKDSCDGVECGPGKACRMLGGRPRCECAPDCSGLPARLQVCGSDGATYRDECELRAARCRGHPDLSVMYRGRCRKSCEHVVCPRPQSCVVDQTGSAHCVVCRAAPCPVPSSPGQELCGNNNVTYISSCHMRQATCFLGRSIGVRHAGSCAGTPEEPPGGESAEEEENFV
Sequence of Dickkopf-related protein 1 (Homo sapiens) (O94907 whole entry, looked up): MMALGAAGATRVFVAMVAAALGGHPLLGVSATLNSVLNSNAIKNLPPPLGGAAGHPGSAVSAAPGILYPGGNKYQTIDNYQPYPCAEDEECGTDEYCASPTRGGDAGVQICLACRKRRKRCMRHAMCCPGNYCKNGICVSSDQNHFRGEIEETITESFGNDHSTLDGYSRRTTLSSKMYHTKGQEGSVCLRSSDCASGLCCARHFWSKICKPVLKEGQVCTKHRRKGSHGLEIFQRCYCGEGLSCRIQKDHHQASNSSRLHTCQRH
Sequence of Alpha-bungarotoxin (Bungarus multicinctus) (P60615 whole entry, looked up): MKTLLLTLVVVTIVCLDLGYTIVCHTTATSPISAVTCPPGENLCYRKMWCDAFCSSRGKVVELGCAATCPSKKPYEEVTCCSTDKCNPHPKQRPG
Sequence of Epidermal growth factor receptor (Homo sapiens) (P00533 whole entry, looked up): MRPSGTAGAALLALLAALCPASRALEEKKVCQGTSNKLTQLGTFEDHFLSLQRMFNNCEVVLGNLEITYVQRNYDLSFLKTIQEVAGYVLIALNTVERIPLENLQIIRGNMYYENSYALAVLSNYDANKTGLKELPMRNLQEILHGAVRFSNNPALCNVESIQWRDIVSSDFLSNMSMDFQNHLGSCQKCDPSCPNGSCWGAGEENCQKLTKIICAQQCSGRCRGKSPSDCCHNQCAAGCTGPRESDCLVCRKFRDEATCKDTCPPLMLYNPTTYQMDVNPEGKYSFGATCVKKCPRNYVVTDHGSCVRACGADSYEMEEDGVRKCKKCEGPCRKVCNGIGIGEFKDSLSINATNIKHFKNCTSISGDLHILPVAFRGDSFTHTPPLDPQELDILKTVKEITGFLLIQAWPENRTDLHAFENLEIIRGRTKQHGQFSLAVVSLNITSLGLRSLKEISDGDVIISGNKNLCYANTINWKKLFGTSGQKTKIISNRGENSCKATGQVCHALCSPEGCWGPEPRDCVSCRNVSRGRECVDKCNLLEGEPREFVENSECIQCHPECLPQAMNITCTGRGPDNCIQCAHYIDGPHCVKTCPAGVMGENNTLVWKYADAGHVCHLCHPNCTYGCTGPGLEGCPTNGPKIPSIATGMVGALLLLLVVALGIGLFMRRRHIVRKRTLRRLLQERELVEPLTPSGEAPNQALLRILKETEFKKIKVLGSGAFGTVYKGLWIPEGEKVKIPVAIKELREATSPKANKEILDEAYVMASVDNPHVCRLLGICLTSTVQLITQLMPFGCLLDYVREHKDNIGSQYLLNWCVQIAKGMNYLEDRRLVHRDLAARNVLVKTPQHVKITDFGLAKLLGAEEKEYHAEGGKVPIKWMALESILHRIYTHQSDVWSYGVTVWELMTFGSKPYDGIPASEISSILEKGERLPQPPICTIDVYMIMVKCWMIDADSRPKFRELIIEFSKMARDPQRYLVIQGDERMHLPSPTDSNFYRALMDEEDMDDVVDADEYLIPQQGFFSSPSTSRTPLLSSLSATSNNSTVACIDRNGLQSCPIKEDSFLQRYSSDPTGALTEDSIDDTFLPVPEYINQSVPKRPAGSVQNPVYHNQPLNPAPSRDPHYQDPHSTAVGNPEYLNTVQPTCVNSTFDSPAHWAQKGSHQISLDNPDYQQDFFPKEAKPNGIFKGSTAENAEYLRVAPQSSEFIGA
Sequence of Torsin-1A-interacting protein 1 (Homo sapiens) (Q5JTV8 whole entry, looked up): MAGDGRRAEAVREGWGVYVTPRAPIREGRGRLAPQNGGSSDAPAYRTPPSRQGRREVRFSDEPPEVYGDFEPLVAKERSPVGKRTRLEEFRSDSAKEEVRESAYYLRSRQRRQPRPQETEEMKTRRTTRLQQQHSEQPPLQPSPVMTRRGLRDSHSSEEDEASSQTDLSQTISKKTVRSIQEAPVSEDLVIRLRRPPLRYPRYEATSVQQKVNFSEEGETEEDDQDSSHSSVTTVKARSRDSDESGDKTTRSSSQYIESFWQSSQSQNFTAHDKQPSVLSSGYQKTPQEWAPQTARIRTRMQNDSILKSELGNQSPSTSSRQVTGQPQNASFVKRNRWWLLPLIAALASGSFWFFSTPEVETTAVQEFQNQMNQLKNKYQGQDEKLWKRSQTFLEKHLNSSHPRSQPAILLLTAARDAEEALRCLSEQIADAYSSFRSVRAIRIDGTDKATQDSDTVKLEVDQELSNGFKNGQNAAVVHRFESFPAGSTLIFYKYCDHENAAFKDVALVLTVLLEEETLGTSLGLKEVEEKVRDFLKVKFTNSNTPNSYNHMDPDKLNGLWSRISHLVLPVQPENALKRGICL
Sequence of Left-right determination factor 2 (Homo sapiens) (O00292 whole entry, looked up): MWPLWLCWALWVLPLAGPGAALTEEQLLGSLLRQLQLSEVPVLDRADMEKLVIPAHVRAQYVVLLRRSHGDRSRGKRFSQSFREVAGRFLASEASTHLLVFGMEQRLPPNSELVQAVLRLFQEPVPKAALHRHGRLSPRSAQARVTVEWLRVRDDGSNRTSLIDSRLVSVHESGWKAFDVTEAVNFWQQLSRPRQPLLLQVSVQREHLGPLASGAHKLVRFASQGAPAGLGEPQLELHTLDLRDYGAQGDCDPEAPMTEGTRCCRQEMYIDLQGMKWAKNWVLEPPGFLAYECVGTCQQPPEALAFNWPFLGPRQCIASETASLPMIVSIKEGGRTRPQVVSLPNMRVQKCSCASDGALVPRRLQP

`O=C1c2ccccc2[C@@]2(Cc3ccccc3N(Cc3ccccc3)C2=O)[C@H](c2ccc(CO)cc2)N1Cc1ccccc1Cl`: the composite z-score in assay [1] was -0.493; in assay [2] it was -0.0131; in assay [3], 0.28; in assay [5], -0.377; in assay [6], -1.35; in [7], -0.804. Besides, the composite z-score is -0.277 in assay [8]; -0.666 in assay [9]; 0.54 in assay [10]; -0.728 in [11]; -0.44 in assay [13]; -0.223 in assay [14]. In addition, the composite z-score is 0.306 in assay [15]; -0.202 in assay [16]; -0.412 in [17]; 0.105 in assay [18]; -0.881 in assay [19]; -0.0792 in [20]. Also, the z-score in [4] is -1.06 (inactive); in [12], 0.0868.

Regarding `C=CCOC(=O)[C@H]1[C@@H]2C(=O)O[C@@H](c3ccccc3)[C@@H](c3ccccc3)N2[C@@H](c2ccc(OCCOC(=O)[C@@H]3C[C@@H]4C(=O)N[C@@H](CCCCNC(C)=O)C(=O)N4[C@@H]3c3cccc(OCCO)c3)cc2)[C@]12C(=O)Nc1ccccc12`, the composite z-score in assay [1] was 1.43; in assay [2] it was 0.171; in assay [3], 0.042; in assay [5], 0.794; in [6], 1.32; in assay [7], 0.793. Also, the composite z-score in [8] worked out at 0.726; in assay [9], 0.698; in assay [10], 0.239; in assay [11] it was 0.843; in assay [13], 0.781; in [14] it was 0.258. The composite z-score is 0.121 in assay [15]; -0.124 in assay [16]; 0.147 in [17]; 0.254 in [18]; 0.439 in assay [19]; -0.0506 in [20]. Besides, the z-score in [4] was 0.736 (inactive); in assay [12], -1.48.

As to `COCCOC(=O)N1C(=O)[C@@]2(c3cc(C#CCCO)ccc31)[C@H](c1ccc(OCCO)cc1)N1[C@H](c3ccccc3)[C@H](c3ccccc3)OC(=O)[C@H]1[C@@H]2C(=O)N1CCCCCCC1`, the composite z-score in [1] came to 1.23; in [2], 2.43; in assay [3], 1.51; in assay [5], 1.25; in assay [6], 1.32; in assay [7] it was 1.32. The composite z-score in assay [8] worked out at 1.54; in [9], 1.85; in [10], 1.73; in assay [11] it was 0.371; in assay [13] it was 1.39; in [14], 1.99. The composite z-score in assay [15] came out at 0.953; in [16], 0.779; in assay [17], 0.599; in [18] it was 0.952; in assay [19], 3.39; in [20], 2.3. The z-score is 0.458 (inactive) in assay [4] and -0.882 in assay [12].

Consider `C=CCC(OC(C)=O)[C@@H]1[C@@H](N(Cc2cccc3ccccc23)C(=O)Cc2ccc(OC)cc2)c2cc(OCCCO)ccc2N1C(=O)Cc1ccc2ccccc2c1` (stereo not given in full), for which the composite z-score in [1] was 0.067; in [2] it was -0.237; in assay [3], 0.087; in assay [5], -0.0821; in assay [6], -0.227; in assay [7] it was 0.0289. The composite z-score in assay [8] was 0.404; in assay [9], 0.073; in assay [10], 0.68; in assay [11], 0.415; in assay [13], -0.102; in assay [14], 0.0895. Besides, the composite z-score in assay [15] is 0.316; in assay [16], -0.216; in assay [17], -0.138; in [18], -0.308; in assay [19], -0.0234; in assay [20], 0.14. Besides, the z-score was -0.738 (inactive) in [4] and 0.24 in [12].

As for `COc1ccc(C(=O)Nc2cccc(CN3C(=O)[C@]4(O[C@H](CC(=O)N5Cc6ccccc6C[C@H]5CO)[C@@H]([Si](C)(C)c5ccc(OC)cc5)[C@@H]4C)c4ccccc43)c2)cc1`, the composite z-score in assay [1] was 0.895; in [2] it was -0.245; in assay [3] it was -0.362; in [5] it was 0.946; in [6] it was 0.955; in [7] it was 1.24. Also, the composite z-score in [8] was found to be 1.42; in [9], 1.34; in assay [10] it was 1.21; in assay [11], 1.23; in [13], 1.05; in assay [14], 0.219. In addition, the composite z-score in [15] was -0.763; in assay [16], 0.0194; in [17], 0.0639; in assay [18], 0.0811; in [19] it was 0.711; in assay [20] it was 1.12. Besides, the results for the z-score in [4] and in [12] were -0.865 (inactive) and -3.44, respectively.

The values above are taken from PubChem BioAssay.
